Assay outcomes: PubChem, SRMLSC
In the library only some 6.6% were active in any assay of this set; here they are far more common.
DPM-DC inhibit = S. pneumoniae DPM-DC inhibition; AID 556; 65,000 tested, 0.49% active; calls only at 10 µM; purified DPM-DC, PK/LDH coupled NADH fluorescence;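 active = the 320 compounds with the highest percent inhibition in the single-dose primary screen, excluding strongly autofluorescent ones, cut at about 32% in these data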;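 also: kinetic rate of NADH fluorescence loss reporting ADP formed by the decarboxylase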
Fluor 339 460 = intrinsic fluorescence of library compounds, ex339/em460 – biochemical, MLSMR library, data from DPM-DC assay, artefact control, profiling panel | 65,000 tested, 5.5% active | compound autofluorescence, ex339/em460 nm, NADH buffer; stronger effect = higher value; 1 = no-compound wells, NADH background | fluorescence fold increase at 10 µM;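 active = at 10 µM, mean starting fluorescence two-fold or more over control wells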;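 also: signal is the first read of a kinetic run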
MK inhibit = S. pneumoniae mevalonate kinase inhibition | 65,000 tested, 0.48% active | purified MK, PK/LDH-coupled NADH absorbance 340 nm | inhibition, % at 10 µM;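 active = ranked among the strongest by inhibition in the single 10 µM screen, a fixed top-ranked set picked for dose follow-up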
PMK inhibit = S. pneumoniae PMK inhibition | 65,000 tested, 0.49% active | purified PMK, PK/LDH-coupled NADH absorbance 340 nm | inhibition, % at 10 µM;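 active = top-ranked compounds by inhibition in the single 10 µM screen, taking a fixed number of the strongest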
NADH coupling = inhibitors of enzymes used to reach an NAD/NADH endpoint. coupled PK/LDH NADH assays, four targets. IC50, µM (series often up to 10 µM). 65,000 tested, 0.02% active;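 active = single-dose screening hits from any of four coupled enzyme assays that gave an IC50 when retested across doses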;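 also: the DPM-DC format reads NADH fluorescence rather than 340 nm absorbance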
Large screens that a line does not name were inactive.

CCc1cc(=O)oc2cc(C)c(CN3CCCCC3)c(O)c12	none
COc1ccc(NC(=O)c2ccco2)cc1NC(=O)c1cc2ccccc2o1	none
Clc1ccccc1-c1nnc2sc(-c3ccc4c(c3)OCO4)nn12	Fluor 339 460 2.6
O=C(OCC(=O)N1CCN(C(=O)c2ccco2)CC1)c1cc(-c2ccc(F)cc2)nc2ccccc12	Fluor 339 460 2.1 (not shown: DPM-DC inhibit)
C=CCn1c(-c2cccs2)nc2ccccc21	Fluor 339 460 3.13 (not shown: DPM-DC inhibit)
COc1cc(NC(=O)c2cc(-c3ccco3)on2)c(OC)cc1Cl	Fluor 339 460 4.6 (not shown: DPM-DC inhibit)
COc1ccc(-c2nn(-c3ccccc3)cc2C(=O)N2CCOCC2)cc1	none
COc1cc2c(cc1OC)C(C)N(C(=O)C1COc3ccccc3O1)CC2 (stereo unspecified)	none
CCOc1ccc(CCNS(=O)(=O)c2cccc3nsnc23)cc1OCC	none
CCOC(=O)c1[nH]c2ccc(OC)cc2c1NC(C)=O	Fluor 339 460 3.55 (not shown: DPM-DC inhibit)
COc1ccc(-c2cc(C(N)=O)nc(N3CCCCCC3)n2)cc1	Fluor 339 460 3.5 (not shown: DPM-DC inhibit)
Nc1nc(SCC(=O)NCc2ccco2)[nH]c(=O)c1-c1ccccc1	none
CCc1nnc(NC(=O)CSc2nnc(Cc3ccc(OC)cc3)o2)s1	none
COc1ccc2[nH]c(=O)c(CN(CC3CCCO3)C(=O)Nc3ccc(F)cc3)cc2c1 (stereo unspecified)	Fluor 339 460 2.3
CCCCCn1c(-c2ccco2)nc2nc3ccccc3nc21	Fluor 339 460 3.9 (not shown: DPM-DC inhibit)
CC(=O)Nc1ccc2nc(C3CCCCC3)[nH]c2c1	none
CC1CCCN(c2ncnc3c2cnn3-c2ccccc2)C1 (stereo unspecified)	none
CCN1CCCC1CN(Cc1cc2cc(OC)ccc2[nH]c1=O)C(=O)NCc1ccccc1 (stereo unspecified)	Fluor 339 460 4.3 (not shown: DPM-DC inhibit)
CCC(=O)Nc1c(C#N)c2nc3ccccc3nc2n1C1CCCCC1	Fluor 339 460 2.3 (not shown: DPM-DC inhibit, MK inhibit)
CCCN(CC(=O)c1cc(C)n(C)c1C)S(=O)(=O)c1cccc(C(F)(F)F)c1	DPM-DC inhibit active, Fluor 339 460 2.9
Cc1cccc2cc(CN(CCN3CCOCC3)C(=O)Nc3ccccc3F)c(=O)[nH]c12	none
CC1(C)Cc2c(C#N)c(N3CCN(C(=O)c4ccccc4)CC3)nc(-c3ccco3)c2CS1	none
COc1ccccc1C(=O)Nc1cc(-c2nn3c(C)nnc3s2)ccc1C	none
O=C1NC(c2ccccn2)Nc2sc3c(c21)CCC3 (stereo unspecified)	none
c1ccc(-c2noc(-c3cccc4ccccc34)n2)nc1	Fluor 339 460 3.3 (not shown: DPM-DC inhibit)
COCCOC(=O)C1=C(C)N=C2SCCC(=O)N2C1c1cccc(Br)c1 (stereo unspecified)	none
COc1ccc(-n2nc(C(=O)NCc3ccco3)c3c4ccccc4n(C)c3c2=O)cc1Cl	DPM-DC inhibit active, Fluor 339 460 3.6
O=C1NC(c2cccs2)Nc2ccccc21 (stereo unspecified)	Fluor 339 460 2.5 (not shown: DPM-DC inhibit)
CCC(c1nnnn1Cc1ccc(F)cc1)N(CCCO)Cc1cc2cc3c(cc2[nH]c1=O)OCO3 (stereo unspecified)	Fluor 339 460 2.25
O=C(NCc1ccco1)c1cccn2c(=O)c3sccc3nc12	Fluor 339 460 2.5 (not shown: DPM-DC inhibit)
COc1cc(OC)c(NC(=O)c2ccco2)cc1Cl	none
COC(=O)CCN(C(=O)C1C2CC3CC(C2)CC1C3)c1ccccn1 (stereo unspecified)	none
Cc1ccc(-c2nc3nc4ccccc4nc3n2Cc2ccco2)cc1	Fluor 339 460 2
Cc1ccc(C2C3=C(CC(C)(C)CC3=O)N(CCN3CCOCC3)C3=C2C(=O)CC(C)(C)C3)cc1	DPM-DC inhibit active, Fluor 339 460 3.79
CCN(CC)S(=O)(=O)c1ccc(NC2c3ccccc3C(=O)N2Cc2ccc3c(c2)OCO3)cc1 (stereo unspecified)	none
O=C(CCCn1c(=S)[nH]c2cc3c(cc2c1=O)OCO3)N1CCc2ccccc2C1	none
Cc1cc(C)n2c(SCC(=O)N(C)C3CCS(=O)(=O)C3)nnc2n1 (stereo unspecified)	PMK inhibit 25
COC(=O)c1sccc1NC(=O)Cn1cnc2c1c(=O)n(C)c(=O)n2C	none
COC(=O)c1c(C)nc(C)c2c(=O)oc3ccccc3c12	none
COc1ccc(OC)c(S(=O)(=O)N(C)CC(=O)N2CCN(c3ccccc3F)CC2)c1	none
COC(=O)c1ccccc1NC1OC(=O)c2ccccc21 (stereo unspecified)	Fluor 339 460 3
OC1(c2ccccc2)C/C(=N\n2cnnc2)C=C1c1ccccc1 (stereo unspecified)	none
Cc1nc2oc3ccccc3c(=O)c2c(=O)n1Cc1ccccc1	none
CCOC(=O)CSc1nc2ccsc2c(=O)n1C1CCN(C(=O)OCC)CC1	none
Cc1ccc2oc(-c3ccc(NC(=O)c4cccnc4)cc3)nc2c1	Fluor 339 460 2.09
COC(=O)c1cc(OC)c(OC)cc1NC(=O)Nc1ccccc1OC	Fluor 339 460 2.1 (not shown: DPM-DC inhibit)
CC(C)c1nc(=S)n(-c2ccccc2)[nH]1	MK inhibit 44
c1ccc2c(c1)OCC(c1nnc3sc(-c4ccc5c(c4)OCO5)nn13)O2 (stereo unspecified)	Fluor 339 460 2.6
CCOC(=O)C1=C(C)NC2=C(C(=O)CCC2)C1c1cccs1 (stereo unspecified)	none
COc1cc2cc(CN(C(=O)Nc3ccccc3)C3CCCC3)c(=O)[nH]c2cc1OC	Fluor 339 460 3.2 (not shown: DPM-DC inhibit)
Fc1ccc(N2CCN(C(c3cccs3)c3nnnn3C3CCCC3)CC2)cc1 (stereo unspecified)	none
Cn1nnc2c(NCc3ccco3)nccc21	Fluor 339 460 2.11 (not shown: DPM-DC inhibit)
O=S(=O)(CC(CN1CCCC1)N1CCCC1)c1ccc2ccccc2c1 (stereo unspecified)	none
O=C1NCN(c2ccccc2)C12CCN(c1nnnn1-c1ccccc1)CC2	none
C#CC1(O)CC(C)N(C)C(C)C1 (stereo unspecified)	none
CCn1c(=O)c2cc(C(=O)N3CCOCC3)sc2c2ccccc21	Fluor 339 460 2.1 (not shown: DPM-DC inhibit)
CCN(CC)S(=O)(=O)c1cccc2c(N(C)C)cccc12	none
CNC(=O)c1cc2c(=O)n3cc(C)ccc3nc2n(C(C)C)c1=N	Fluor 339 460 5 (not shown: DPM-DC inhibit)
Cn1c(=O)c2c(nc(Oc3ccc(-c4ccccc4)cc3)n2C)n(C)c1=O	none
CCOC(=O)c1c(N)n(CCOC(=O)c2cccs2)c2nc3ccccc3nc12	Fluor 339 460 3.7 (not shown: DPM-DC inhibit)
COc1ccccc1Cn1c(-c2ccco2)nc2nc3ccccc3nc21	none
COc1ccc(-n2nc(C(=O)NCC(=O)NCc3ccco3)c3ccccc3c2=O)cc1	none
CCS(=O)(=O)N1CCN(Cc2ccccc2OC)CC1	none
CCOC(=O)CC1C(=O)NCCN1C(=O)Nc1ccccc1 (stereo unspecified)	MK inhibit 49
CC(=O)Nc1c(-c2ccc(F)cc2)nc2ccccn12	none (not shown: DPM-DC inhibit)
Cc1cccc(-n2c(N)c(C(=O)NCCN3CCOCC3)c3nc4ccccc4nc32)c1	Fluor 339 460 5.1 (not shown: DPM-DC inhibit)
CCCCCC(=O)Nc1ccc2oc(-c3cncc(Br)c3)nc2c1	Fluor 339 460 2.53
COC(=O)c1cc(-c2ccc3c(c2)OCO3)nc2ccccc12	Fluor 339 460 2.2 (not shown: DPM-DC inhibit)
CCn1c(=O)c2cc(C(=O)N3CCCC3)sc2c2ccccc21	Fluor 339 460 2.1 (not shown: DPM-DC inhibit)
